Source: PubChem BioAssay AID743331 (Broad Institute, 2014)
Values without a mark were called inactive.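 Rule for the calls: active = falling cell viability signal whose fitted half-effect concentration is at most twice the highest valid tested dose; inconclusive = flat curve with 30 to 70 percent loss, or poor fit; inactive = the rest.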

experiment: HepG2 viability loss, ATP readout – cell-based, plate reader, dry powder, set 8, cytotoxicity control, dose response (AID 743331); settings: CellTiter-Glo ATP luminescence, 72 h; series mostly up to 15 µM; activity change, negative = cytotoxicity: at the top concentration

SMILES	activity change, negative = cytotoxicity
CN(C)S(=O)(=O)c1ccc(N2CCCC2)c(C(=O)Nc2nc3ccccc3s2)c1	-6.07%
Cc1cnc(NC(=O)c2cc(S(=O)(=O)N3CCOCC3)ccc2N2CCCC2)s1	-0.67%
Cc1ccc(NC(=O)c2cc(S(=O)(=O)N(C)C)ccc2N2CCCC2)cc1	-1.89%
Cc1cnc(NC(=O)c2cc(S(=O)(=O)N(C)C)ccc2N2CCC2)s1	-4.57%
Cc1cnc(NC(=O)c2cc(S(=O)(=O)N(C)C)ccc2N(C)C)s1	1.98%
COc1ccc2sc(NC(=O)c3cc(S(=O)(=O)N(C)C)ccc3N3CCCC3)nc2c1	36.4%
CN(C)S(=O)(=O)c1ccc(N2CCCC2)c(C(=O)Nc2nccs2)c1	-1.58%
CN(C)CCCN(Cc1cc2ccccc2[nH]c1=O)C(=O)Nc1ccccc1	-8.85%
COc1ccc2nc(NC(=O)c3cc(S(=O)(=O)N(C)C)ccc3N3CCCC3)sc2c1	-6.47%
COc1cccc2sc(NC(=O)c3cc(S(=O)(=O)N(C)C)ccc3N3CCCC3)nc12	7.99%
Cc1csc(NC(=O)c2cc(S(=O)(=O)N(C)C)ccc2N2CCCC2)n1	-5.77%
Cc1cnc(NC(=O)c2cc(S(=O)(=O)N3CCCC3)ccc2N2CCCC2)s1	2.46%
Cc1cnc(NC(=O)c2cc(S(=O)(=O)N3CCCCC3)ccc2N2CCCC2)s1	1.41%
CN(C)S(=O)(=O)c1ccc(N2CCCC2)c(C(=O)Nc2cccc(F)c2)c1	-9.24%
CN(C)S(=O)(=O)c1ccc(N2CCCC2)c(C(=O)Nc2ccccc2)c1	2.08%
Cc1cnc(NC(=O)c2cc(S(=O)(=O)N(C)C)ccc2N2CCCC2)s1	-14.3%
Cc1cnc(NC(=O)c2cc(S(=O)(=O)N(C)C)ccc2C2CCCC2)s1	1.69%
CN(C)CCCN(Cc1cc2ccccc2[nH]c1=O)C(=O)NCc1ccccc1	-1.32%
CCN(CC)c1ccc(S(=O)(=O)N(C)C)cc1C(=O)Nc1ncc(C)s1	-2.29%
